# Giardia FBPA inh-1: blocks Giardia fructose-bisphosphate aldolase activity | Potency, µM (series often up to 59.6 µM), for the others: at the highest dose activity, negative = inhibition, hits mostly inhibitors | actives 0.71% (n = 290,000) | purified Giardia FBPA; also: nearly all actives have a fitted effect of over 55% in size
#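 Giardia FBPA (40 nM reagent) was preincubated 10 min at RT with compound (up to 57.5 uM final), then substrate plus GAPDH/TPI/NAD/arsenate coupling system with diaphorase/resazurin was added; resorufin fluorescence (525/598 nm) was read after 20 min.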
# LmPK inhibitor: inhibitors of Leishmania mexicana pyruvate kinase; Q27686; purified LmPK, Kinase-Glo ATP luminescence, 1 h; Potency, µM (titrated, usually from 57.5 µM), for inactives: at the top dose activity change, negative = inhibition, usual class: inhibitors; actives 0.37% (n = 290,000); AID 1721
# Target sequence (Q27686 whole entry, looked up): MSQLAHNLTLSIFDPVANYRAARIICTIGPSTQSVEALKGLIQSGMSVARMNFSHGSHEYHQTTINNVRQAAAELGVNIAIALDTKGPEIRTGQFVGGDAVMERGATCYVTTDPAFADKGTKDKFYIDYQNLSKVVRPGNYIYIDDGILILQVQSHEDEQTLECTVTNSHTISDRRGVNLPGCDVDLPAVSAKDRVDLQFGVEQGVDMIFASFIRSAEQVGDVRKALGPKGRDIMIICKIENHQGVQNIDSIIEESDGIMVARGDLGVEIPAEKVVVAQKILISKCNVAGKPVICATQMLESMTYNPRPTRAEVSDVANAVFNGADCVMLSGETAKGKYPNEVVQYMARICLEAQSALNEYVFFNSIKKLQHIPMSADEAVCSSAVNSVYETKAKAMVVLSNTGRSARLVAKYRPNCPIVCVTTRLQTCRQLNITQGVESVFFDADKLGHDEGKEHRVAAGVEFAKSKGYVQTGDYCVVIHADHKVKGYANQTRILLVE
#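 qHTS format; LmPK 0.1 nM; substrates PEP 0.5 mM and ADP 0.1 mM. One-hour room-temperature incubation, then coupled luciferase luminescence; 0.5 nM enzyme wells mark activation.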
# RE007 growth inh: less growth of the S. pombe RE007 Vpr strain; S. pombe RE007 Vpr strain, BacTiter-Glo ATP luminescence, 24 h; Potency, µM (doses to about 92.2 µM), inactives show at the highest dose activity change, negative = less growth, usual class: inhibitors; actives 0.21% (n = 360,000); active = well fitted falling curve with a large enough effect; inconclusive = small, poorly fitted or top-dose-only effect; inactive = no such curve, though single readings can be large or run the other way; also: nearly all actives have a fitted effect of over 50% in size
#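 Fission yeast strain RE007, carrying one chromosomally integrated HIV-1 vpr copy, was seeded at OD 0.01 in PMG+AL medium with 23 nL pinned compound. After 24 h at 30 °C and 99% humidity, viability was read by BacTiter-Glo luminescence.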
# TbPYK inhibitor: inhibitors of Trypanosoma brucei pyruvate kinase; Q57TT1; actives 0.12% (n = 410,000); TbPYK enzyme, Kinase-Glo Plus ATP luminescence, 45 min; Potency, µM (titrated, usually from 76.8 µM), for the others: top-dose activity, negative = inhibition, most hits filed as inhibitors; also: nearly all actives have a fitted effect of over 50% in size
#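 Readout: single end-point luminescence (Kinase-Glo Plus, 10 min). Reaction conditions were TbPYK/substrate plus 130 uM ADP, 45 min at RT, pH 7.2 TEA buffer. No-enzyme wells served as controls, and data were normalized before concentration-response fitting.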
# Giardia growth: inhibitors of Giardia lamblia growth. shares compounds with Giardia FBPA inh-1. Giardia lamblia trophozoite growth inhibition. Potency, µM (doses to about 57.5 µM), for the others: top-dose activity change, negative = inhibition, actives largely listed as inhibitors. actives 5% (n = 1,500). AID 2785;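 also: trophozoites exposed to compound for 48 h at 37 °C; nearly all actives have a fitted effect of over 70% in size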
# Mammal cell tox: counter-screen for Giardia aldolase inhibitors: mammalian cell toxicity; AID 2786; shares compounds with Giardia FBPA inh-1; actives 4% (n = 1,500); Potency, µM (titrated, usually from 57.5 µM), inactives show at the top dose viability change, negative = toxicity, hits mostly inhibitors; mammalian cell viability counter-screen, qHTS;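 also: Chinese hamster ovary cells used as mammalian cytotoxicity surrogate; viability measured as cellular ATP by luminescence; compound exposure lasted 48 h before reading; nearly all actives have a fitted effect of over 60% in size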
# Giardia FBPA inh-2: confirmation of Giardia fructose-bisphosphate aldolase inhibitors. shares compounds with Giardia FBPA inh-1. purified Giardia aldolase enzyme activity, qHTS. Potency, µM (titrated, usually from 57.5 µM), for inactives: at the highest dose activity change, negative = inhibition, actives largely listed as inhibitors. actives 5% (n = 1,500). AID 2787; also: nearly all actives have a fitted effect of over 45% in size
# Rabbit FBPA inh: rabbit FBP aldolase inhibition by Giardia aldolase hits | shares compounds with Giardia FBPA inh-1 | Rabbit muscle FBPA enzyme inhibition, selectivity counter-screen | Potency, µM (titrated, usually from 57.5 µM), for inactives: top-dose activity, negative = inhibition, hits mostly inhibitors | actives 4% (n = 1,500) | AID 2794; also: nearly all actives have a fitted effect of over 60% in size
# GAPDH coupling: GAPDH inhibition flagged for Giardia aldolase hits. GAPDH coupling enzyme counterscreen, biochemical, qHTS. Potency, µM (titrated, usually from 57.5 µM), for inactives: at the top dose activity change, negative = inhibition, hits mostly inhibitors. actives 6% (n = 1,500). shares compounds with Giardia FBPA inh-1; also: nearly all actives have a fitted effect of over 55% in size
# The depositor's hits bear a star; ? = inconclusive; . = not tested or not shown; [ ] = dose if it differs, or a comment. Compounds with a hit are over-represented: about 0.95% of the library has one in this group of screens. Unless noted, calls follow the shape of the dose curve; as a rule, active = well fitted curve in the direction sought with a large enough effect; inconclusive = small, poorly fitted or top-dose-only effect, or another doubt; inactive = no such curve, though single readings can be large; an effect the other way counts as inactive or inconclusive. % is scaled to controls: 0 for no effect and ±100 for the full control effect; potency is read from the fitted curve at half-maximal effect.
SMILES,Giardia FBPA inh-1,LmPK inhibitor,RE007 growth inh,TbPYK inhibitor,Giardia growth,Mammal cell tox,Giardia FBPA inh-2,Rabbit FBPA inh,GAPDH coupling
Cc1cccnc1NC(=S)NC(=O)c1cncc(Br)c1,9.98µM*,-7.5%,0.0%,9.9%,-1.8%[38.3 µM],-8.4%,0.0%,-6.0%,-1.0%
COCCCn1c(=O)c2ccccc2n2c(=S)[nH]nc12,7.08µM*,9.2%,2.1%,?,-21.0%[38.3 µM],-4.8%,7.1%,-2.2%,-15.9%
O=C(N/N=C/c1ccccn1)c1ccc(NC(=O)c2cccc([N+](=O)[O-])c2)cc1,14.1µM*,4.3%,12.1%,3.8%,?,-9.9%,4.5%,-1.3%,-4.5%
CCc1ccc(-c2cc3c(=O)n(CC(=O)NCCCN4CCN(C)CC4)ncn3n2)cc1,.,-1.0%,-5.4%,3.9%,.,.,.,.,.
O=C(NC(=S)Nc1ccccc1[N+](=O)[O-])c1cncc(Br)c1,7.94µM*,1.3%,-3.4%,0.2%,11.2µM*,-3.8%,6.3%,4.5%,9.4%
c1ccc(CSc2nc3ccccc3[nH]2)cc1,-1.3%,?,-25.5%,1.6%,.,.,.,.,.
O=C(N/N=C/c1c(O)n(-c2ccccc2)c(=S)[nH]c1=O)c1ccccc1,-15.7%,-2.4%,-3.5%,-19.0%,3.9%[38.3 µM],1.4%,?,-17.3%,?
C=CCSC1=C(C#N)C(c2ccccc2Cl)CC(=O)N1 (stereo unspecified),-17.0%,-0.7%,-6.3%,-14.5%,.,.,.,.,.
CN1CCn2cnc(C(=O)Nc3ccc(CNC(=O)OC(C)(C)C)cc3)c2C1=O,.,.,-19.7%,0.5%,.,.,.,.,.
FC(F)C(F)(F)Oc1cccc(Nc2nccn3c(-c4ccc5ccccc5c4)cnc23)c1,.,.,-8.5%,-4.8%,.,.,.,.,.
CCc1nnc(N/N=C/c2ccccc2Cl)n1N,17.7µM*,-3.2%,-6.5%,-7.0%,?,2.6%,-26.1%,-14.8%,-19.4%
CCCn1nnc(NC(=S)NC(=O)/C=C/c2ccco2)n1,15.8µM*,17.2%,-2.5%,-25.1%,6.8%,6.2%,-3.4%,1.6%,11.6%
C[C@@H]1CCCCO[C@@H](CN(C)Cc2ccc(Cl)c(Cl)c2)[C@@H](C)CN([C@H](C)CO)C(=O)c2cc(NC(=O)CCC(F)(F)F)ccc2O1,.,.,9.7%,2.3%,.,.,.,.,.
c1ccc(-c2nc(-c3ccncc3)n[nH]2)nc1,3.54µM*,?,-24.3%,-6.6%,-20.1%[38.3 µM],-13.2%,-20.0%,-9.0%,-9.5%
CCCCn1c(SCC(=O)Nc2cccc(OC)c2)nc2c(sc3ccccc32)c1=O,.,.,.,0.3%,.,.,.,.,.
Cc1onc(-c2ccccc2)c1C(=O)OCC(=O)Nc1ccc(C#N)cc1,.,.,7.0%,-6.7%,.,.,.,.,.
COc1ccccc1N1CCN(C(C)C(=O)N2CC(C)OC(C)C2)CC1 (stereo unspecified),5.61µM*,-13.7%,10.3%,-0.9%,9.3%[10.4 µM],4.0%,-4.7%,-7.5%,5.0%
C/C(CC(=O)Nc1ccc(Cl)cc1C(F)(F)F)=N\NC(N)=S,19.9µM*,-7.8%,1.9%,-4.7%,3.3%[10.4 µM],11.5%,16.8%,8.8%,13.7%
Cn1nnc(NC(=O)c2cccs2)n1,1.6%,2.1%,-8.9%,2.5%,.,.,.,.,.
O=c1cc2c(=O)oc3cc(O)c(O)oc3c2c(O)c1O,2.81µM*,-17.6%,-2.8%,-17.9%,15.1%[10.4 µM],20.5%,-26.6%,?,-17.7%
CN(NC(=O)NN(C)C(=O)c1ccccc1)C(=O)c1ccccc1,.,.,-1.8%,10.4%,.,.,.,.,.
CCNC(=S)NNc1ccccc1,11.2µM*,2.6%,?,-8.4%,-12.7%[10.4 µM],10.8%,3.0%,11.2%,1.6%
CCn1c(=O)cc(SCC(=O)NCc2ccc(F)cc2Cl)c2ccccc21,.,.,.,1.2%,.,.,.,.,.
Cc1nc(COC(=O)c2cc(O)c3ccccc3c2O)cs1,19.9µM*,-5.7%,-10.3%,?,-13.4%[10.4 µM],-5.6%,?,?,?
Cc1ccc(N2C(=O)NC(=O)/C(=C\C=C\c3ccco3)C2=O)cc1,-3.9%,10.1%,14.7%,-28.4%,.,.,.,.,.
SMILES,Giardia FBPA inh-1,LmPK inhibitor,RE007 growth inh,TbPYK inhibitor,Giardia growth,Mammal cell tox,Giardia FBPA inh-2,Rabbit FBPA inh,GAPDH coupling
CCCCn1c(N)c(N(CC(C)C)C(=O)CN(C)S(=O)(=O)c2ccc(NC(C)=O)cc2)c(=O)[nH]c1=O,.,.,-14.8%,-1.9%,.,.,.,.,.
CN1C(=O)CC(N2CCN(CCN=CC3=C(O)CC(C)(C)CC3=O)CC2)C1=O (stereo unspecified),4.2%,-1.9%,-16.6%,-4.8%,.,.,.,.,.
COC(=O)c1ccc(C(=O)O)nc1,19.9µM*,-0.1%,1.7%,0.8%,60.8%,10.7%,2.9%,12.2%,-3.4%
CC(C)n1c(=O)[nH][nH]c1=S,17.7µM*,7.8%,23.4%,3.55µM*,-4.4%[10.4 µM],2.9%,-10.0%,31.6µM*,-15.5%
COc1cc2c(c(OC)c1OC)-c1c(cc3c(c1OC)OCO3)CC(C)C(C)(O)C2 (stereo unspecified),.,.,.,1.2%,.,.,.,.,.
CCOc1ccccc1-c1nnc2n1N=C(c1ccc(OC)c(OC)c1)CS2,-2.7%,.,.,.,.,.,.,.,.
CCc1nnc(N/N=C/c2ccc(N3CCC(C)CC3)c([N+](=O)[O-])c2)n1N,7.06µM*,0.8%,?,0.6%,?,-6.6%,?,-24.0%,-26.8%
O=C(N/N=C/c1ccccn1)c1ccc2nc[nH]c2c1,15.8µM*,-0.4%,-11.1%,-3.3%,8.0%[10.4 µM],4.7%,5.4%,4.0%,-8.4%
COc1ccc(OC)c(C2=Nn3c(nnc3-c3ccccc3C)SC2)c1,-15.6%,.,.,.,.,.,.,.,.

# Bioassay records deposited in PubChem BioAssay by National Center for Advancing Translational Sciences (NCATS).
